The source made the active and inactive calls. How the source made its calls: active means hit-call score of the fitted dose curve at least 0.9, where 1 is the maximum; inactive means score below 0.9.
What was measured:
[1] = read-out: urokinase plasminogen activator (uPA), PLAU (gene 5328); experiment: BSK_KF3CT_uPA: BioMAP Diversity Plus: KF3CT Assay for urokinase plasminogen activator (uPA) Biomarker Activity (AID 2283075); conditions: primary human keratinocytes with fibroblasts; actives raise or lower the signal
Outline: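 Human keratinocyte plus foreskin fibroblast primary co-culture exposed to chemical for 24 h. uPA levels were quantified by ELISA, and activity was fitted bidirectionally against a DMSO negative-control baseline.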

CD40, CD40 (gene 958) [2] = experiment: BSK_LPS_CD40: BioMAP Diversity Plus: LPS Assay for CD40 Biomarker Activity (AID 2283076); conditions: primary human HUVEC with PBMC; actives raise or lower the signal
Outline: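 ELISA readout of CD40 in HUVEC/PBMC co-culture (BSK_LPS system), 24 h post-dosing; bidirectional curve fit, DMSO baseline; parallel SRB total-protein staining for cytotoxicity.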

[3] = read-out: E-selectin (Homo sapiens) (UniProt P16581); experiment: BSK_LPS_Eselectin: BioMAP Diversity Plus: LPS Assay for Eselectin Biomarker Activity (AID 2283077); conditions: primary human HUVEC with PBMC; actives raise or lower the signal
Outline: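 ELISA readout of E-selectin, 24 h post-dose, HUVEC + PBMC co-culture (LPS system). Gain or loss of signal vs DMSO baseline, bidirectional fit.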

[4] = read-out: Interleukin-8 (IL8), CXCL8 (gene 3576); experiment: BSK_LPS_IL8: BioMAP Diversity Plus: LPS Assay for Interleukin-8 (IL8) Biomarker Activity (AID 2283078); conditions: primary human HUVEC with PBMC; actives raise or lower the signal
Outline: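 HUVEC + PBMC co-culture, LPS-activated; test chemicals dosed, IL-8 read by ELISA at 24 h. Bidirectional curve fit vs DMSO baseline (gain or loss of signal).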

[5] = BSK_LPS_SRB: Viability Assessment in the BioMAP Diversity Plus: LPS Assay (AID 2283079); conditions: primary human HUVEC with PBMC;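 further: total protein by sulforhodamine B absorbance as a cytotoxicity measure; measured one day after compound addition; fitted in both directions against DMSO so loss or gain of signal counts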
Outline: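 HUVEC + PBMC co-culture, LPS-stimulated; compound 24 h. 10% TCA fix, 0.1% SRB stain, A560. Bidirectional fit vs DMSO.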

[6] = read-out: Interleukin-1 alpha (IL1a), IL1A (gene 3552); experiment: BSK_LPS_IL1a: BioMAP Diversity Plus: LPS Assay for Interleukin-1 alpha (IL1a) Biomarker Activity (AID 2283080); conditions: primary human HUVEC with PBMC; actives raise or lower the signal
Outline: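 HUVEC/PBMC co-culture, LPS system; 24 h after dosing; IL-1a by ELISA; gain or loss of signal fitted bidirectionally vs DMSO baseline.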

[7] = read-out: Monocyte Chemoattractant Protein-1 (MCP1), CCL2 (gene 6347); experiment: BSK_LPS_MCP1: BioMAP Diversity Plus: LPS Assay for Monocyte Chemoattractant Protein-1 (MCP1) Biomarker Activity (AID 2283081); conditions: primary human HUVEC with PBMC; actives raise or lower the signal;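 on AC50: secreted MCP-1 protein quantified by ELISA in culture supernatant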
Outline: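 ELISA read-out of MCP-1 after 24 h chemical dosing of a human umbilical vein endothelial cell/peripheral blood mononuclear cell co-culture stimulated with LPS. Gain or loss of signal fitted relative to DMSO controls.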

[8] = BSK_LPS_PGE2: BioMAP Diversity Plus: LPS Assay for Prostaglandin E2 (PGE2) Biomarker Activity (AID 2283082); conditions: primary human HUVEC with PBMC; actives raise or lower the signal;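 on AC50: secreted prostaglandin E2 measured by ELISA in LPS-stimulated co-culture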
Outline: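 HUVEC plus human PBMC co-culture stimulated with LPS; secreted PGE2 quantified by ELISA 24 h after chemical dosing. Activity fitted bidirectionally against DMSO baseline; parallel SRB staining (0.1% SRB after 10% TCA fixation, 560 nm) flags overt cytotoxicity.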

[9] = read-out: Macrophage colony-stimulating factor (MCSF), CSF1 (gene 1435); experiment: BSK_LPS_MCSF: BioMAP Diversity Plus: LPS Assay for Macrophage colony-stimulating factor (MCSF) Biomarker Activity (AID 2283083); conditions: primary human HUVEC with PBMC; actives raise or lower the signal
Outline: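 HUVEC + PBMC co-culture (human primary), 24 h post-dose; M-CSF by ELISA; gain/loss of signal fitted bidirectionally vs DMSO baseline.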

[10] = read-out: Tissue Factor, F3 (gene 2152); experiment: BSK_LPS_TissueFactor: BioMAP Diversity Plus: LPS Assay for Tissue Factor Biomarker Activity (AID 2283084); conditions: primary human HUVEC with PBMC; actives raise or lower the signal
Outline: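 HUVEC/PBMC co-culture, LPS-activated; CD142 ELISA read 24 h post-dose; bidirectional curve fit vs DMSO negative control.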

[11] = read-out: Tumor necrosis factor (Homo sapiens) (UniProt P01375); experiment: BSK_LPS_TNFa: BioMAP Diversity Plus: LPS Assay for Tumour Necrosis Factor alpha (TNFa) Biomarker Activity (AID 2283085); conditions: primary human HUVEC with PBMC; actives raise or lower the signal
Outline: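 Human umbilical vein endothelial cells co-cultured with PBMC and stimulated with LPS. TNFa was measured by ELISA 24 h after chemical dosing, fitted bidirectionally relative to DMSO.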

[12] = read-out: Vascular cell adhesion molecule 1 (VCAM1), VCAM1 (gene 7412); experiment: BSK_LPS_VCAM1: BioMAP Diversity Plus: LPS Assay for Vascular cell adhesion molecule 1 (VCAM1) Biomarker Activity (AID 2283086); conditions: primary human HUVEC with PBMC; actives raise or lower the signal
Outline: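 Human umbilical vein endothelial cells co-cultured with PBMC and stimulated with LPS; VCAM-1 measured by ELISA 24 h after dosing. Bidirectional curve fitting against DMSO baseline; cytotoxicity tracked in parallel by SRB total-protein staining.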

CD38, CD38 (gene 952) = experiment: BSK_SAg_CD38: BioMAP Diversity Plus: SAg Assay for CD38 Biomarker Activity (AID 2283087); conditions: primary human HUVEC with PBMC; actives raise or lower the signal
Outline: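 Human HUVEC plus PBMC co-culture stimulated with superantigen; CD38 measured by ELISA 24 h after chemical dosing. Fluorescence read-out, bidirectional fit against DMSO; cytotoxicity tracked in parallel by SRB and Alamar Blue.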

CD40, CD40 (gene 958) [13] = experiment: BSK_SAg_CD40: BioMAP Diversity Plus: SAg Assay for CD40 Biomarker Activity (AID 2283088); conditions: primary human HUVEC with PBMC; actives raise or lower the signal
Outline: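 HUVEC/PBMC co-culture, 24 h post-dose; CD40 by ELISA, fluorescence intensity; bidirectional fit vs DMSO negative control.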

CD69, CD69 (gene 969) = experiment: BSK_SAg_CD69: BioMAP Diversity Plus: SAg Assay for CD69 Biomarker Activity (AID 2283089); conditions: primary human HUVEC with PBMC; actives raise or lower the signal;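 on AC50: cell surface CD69 protein quantified by ELISA with fluorescence detection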
Outline: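 Values derive from bidirectional fitting relative to DMSO vehicle. Cells: umbilical vein endothelium plus peripheral blood mononuclear cells, treated 24 h before fluorescent ELISA for CD69.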

[14] = read-out: Monocyte Chemoattractant Protein-1 (MCP1), CCL2 (gene 6347); experiment: BSK_SAg_MCP1: BioMAP Diversity Plus: SAg Assay for Monocyte Chemoattractant Protein-1 (MCP1) Biomarker Activity (AID 2283090); conditions: primary human HUVEC with PBMC; actives raise or lower the signal
Outline: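 MCP-1 levels in the endothelial–PBMC SAg co-culture were quantified by ELISA at 24 h post-dosing; both increases and decreases versus DMSO scored. Cytotoxicity monitored by SRB total protein in parallel cultures.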

[15] = read-out: E-selectin (Homo sapiens) (UniProt P16581); experiment: BSK_SAg_Eselectin: BioMAP Diversity Plus: SAg Assay for Eselectin Biomarker Activity (AID 2283091); conditions: primary human HUVEC with PBMC; actives raise or lower the signal
Outline: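 E-selectin ELISA readout at 24 h post-dosing in human umbilical vein endothelial cell/PBMC co-culture; gain or loss of signal fitted relative to DMSO baseline.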

[16] = read-out: Monokine induced gamma interferon (MIG), CXCL9 (gene 4283); experiment: BSK_SAg_MIG: BioMAP Diversity Plus: SAg Assay for Monokine induced gamma interferon (MIG) Biomarker Activity (AID 2283092); conditions: primary human HUVEC with PBMC; actives raise or lower the signal
Outline: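 Values reflect bidirectional fitting of ELISA-measured MIG against DMSO vehicle, taken 24 h after dosing of a co-culture of human umbilical vein endothelial cells and peripheral blood mononuclear cells.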

[17] = BSK_SAg_PBMCCytotoxicity: PBMC Cytotoxicity Assessment in the BioMAP Diversity Plus: SAg Assay (AID 2283093); conditions: primary human HUVEC with PBMC;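 further: PBMC viability measured as Alamar Blue reduction fluorescence at 546/580 nm; fitted both ways against DMSO so a hit may be loss or gain of signal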;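 on AC50: PBMC superantigen activated with SEB plus TSST-1 one hour after compound addition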
Outline: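 Human umbilical vein endothelial cells co-cultured with PBMC; PBMC (75,000/well) pre-treated with compound 1 h, then activated with SEB and TSST-1 (20 ng/mL final each) for 90 h. Alamar Blue added 6 h, fluorescence 546/580 nm; bidirectional fit versus DMSO.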

[18] = read-out: Interleukin-8 (IL8), CXCL8 (gene 3576); experiment: BSK_SAg_IL8: BioMAP Diversity Plus: SAg Assay for Interleukin-8 (IL8) Biomarker Activity (AID 2283094); conditions: primary human HUVEC with PBMC; actives raise or lower the signal
Outline: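 Human umbilical vein endothelial cells co-cultured with PBMC, stimulated with superantigen; IL-8 measured by ELISA 24 h after chemical dosing. Bidirectional fitting versus DMSO; SRB staining in parallel cultures tracks cytotoxicity.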

Measured: AC50

Sequence of Tumor necrosis factor (Homo sapiens) (P01375 whole entry, looked up): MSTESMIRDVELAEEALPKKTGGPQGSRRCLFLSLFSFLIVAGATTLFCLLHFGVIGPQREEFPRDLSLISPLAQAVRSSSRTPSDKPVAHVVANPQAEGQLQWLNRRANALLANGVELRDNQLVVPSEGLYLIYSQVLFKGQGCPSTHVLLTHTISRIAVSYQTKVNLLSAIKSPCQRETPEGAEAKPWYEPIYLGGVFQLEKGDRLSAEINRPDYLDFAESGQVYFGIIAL
Sequence of E-selectin (Homo sapiens) (P16581 whole entry, looked up): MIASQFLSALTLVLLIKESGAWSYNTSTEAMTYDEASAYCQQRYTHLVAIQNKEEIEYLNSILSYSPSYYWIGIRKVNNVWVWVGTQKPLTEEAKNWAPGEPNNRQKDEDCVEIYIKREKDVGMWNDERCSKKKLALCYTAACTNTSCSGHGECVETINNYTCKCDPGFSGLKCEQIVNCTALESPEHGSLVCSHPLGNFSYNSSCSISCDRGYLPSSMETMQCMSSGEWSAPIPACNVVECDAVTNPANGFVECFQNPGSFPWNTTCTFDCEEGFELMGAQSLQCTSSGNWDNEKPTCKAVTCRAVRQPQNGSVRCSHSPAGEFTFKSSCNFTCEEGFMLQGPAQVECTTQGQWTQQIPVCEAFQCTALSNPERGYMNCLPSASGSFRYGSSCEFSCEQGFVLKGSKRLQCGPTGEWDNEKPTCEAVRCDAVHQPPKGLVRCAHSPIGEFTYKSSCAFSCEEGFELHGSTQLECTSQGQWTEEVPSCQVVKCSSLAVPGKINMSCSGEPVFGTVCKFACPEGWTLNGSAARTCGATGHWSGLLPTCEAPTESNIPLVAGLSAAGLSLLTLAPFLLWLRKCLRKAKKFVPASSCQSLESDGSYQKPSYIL

Cc1cc(Cl)ccc1OC(C)C(=O)O (stereo not given)
inactive: [1] | CD40, CD40 (gene 958) [2] | [3] | [4] | [5] | [6] | [7] | [8] | [9] | [10] | [11] | [12] | CD38, CD38 (gene 952) | CD40, CD40 (gene 958) [13] | CD69, CD69 (gene 969) | [14] | [15] | [16] | [17] | [18]

CC(C)O.CC(C)O.OCCN(CCO)CCO.OCCN(CCO)CCO.[Ti]
active: [10] 1.38 µM
inactive: [1] | CD40, CD40 (gene 958) [2] | [3] | [4] | [5] | [6] | [7] | [8] | [9] | [11] | [12] | CD38, CD38 (gene 952) | CD40, CD40 (gene 958) [13] | CD69, CD69 (gene 969) | [14] | [15] | [16] | [17] | [18]

c1ccc(-c2cccc(-c3ccccc3)c2)cc1
active: CD40, CD40 (gene 958) [2] 25.4 µM | [3] 29.7 µM | [4] 29.9 µM | [5] 23.9 µM | [6] 20 µM | [7] 29.5 µM | [8] 0.75 µM | [9] 30.2 µM | [10] 32.7 µM | [12] 27.3 µM | CD38, CD38 (gene 952) 30.5 µM | CD40, CD40 (gene 958) [13] 29.4 µM | CD69, CD69 (gene 969) 30.9 µM | [14] 32.5 µM | [15] 33.1 µM | [17] 20 µM | [18] 20 µM
inactive: [1] | [11] | [16]

N#Cc1cccnc1
inactive: [1] | CD40, CD40 (gene 958) [2] | [3] | [4] | [5] | [6] | [7] | [8] | [9] | [10] | [11] | [12] | CD38, CD38 (gene 952) | CD40, CD40 (gene 958) [13] | CD69, CD69 (gene 969) | [14] | [15] | [16] | [17] | [18]

OC(Cc1ccccc1Cl)(Cn1[nH]cnc1=S)C1(Cl)CC1 (stereo not given)
active: CD40, CD40 (gene 958) [2] 20 µM | [7] 24.6 µM | [8] 11.1 µM | CD38, CD38 (gene 952) 20 µM | CD40, CD40 (gene 958) [13] 20 µM | CD69, CD69 (gene 969) 14.1 µM | [18] 3.97 µM
inactive: [1] | [3] | [4] | [5] | [6] | [9] | [10] | [11] | [12] | [14] | [15] | [16] | [17]

O=C(O)C1(c2ccc3c(c2)OC[C@H](Cc2ccc(-c4ccccc4)cc2)[C@H]3O)CCCC1
inactive: [3] | [4] | [5] | [6] | [7] | [8] | [9] | [10] | [11] | CD69, CD69 (gene 969) | [16] | [17]
active: [1] 28.6 µM | CD40, CD40 (gene 958) [2] 20 µM | [12] 20 µM | CD38, CD38 (gene 952) 23.3 µM | CD40, CD40 (gene 958) [13] 20 µM | [14] 20 µM | [15] 14.1 µM | [18] 24.6 µM
